The values below come from article PMC7862700, “An all-to-all approach to the identification of sequence-specific readers for epigenetic DNA modifications on cytosine”.

Holding throughout (assay): DAPPL (digital affinity profiling via proximity ligation, sequencing); 10 mM Tris-HCl pH 7.5, 50 mM NaCl, 1 mM DTT, 4% glycerol, room temperature, 30 min; GST-TFs on glutathione beads, 16-mer random dsDNA library, 0.1% formaldehyde crosslink after washing; high values mean tight binding
Common to all, as to conditions: protein: recombinant; tags: N-terminal GST; dsDNA, one strand shown

The target of one assay is T1, FLI1 (Homo sapiens, UniProt Q01543 1-452).
T1 sequence: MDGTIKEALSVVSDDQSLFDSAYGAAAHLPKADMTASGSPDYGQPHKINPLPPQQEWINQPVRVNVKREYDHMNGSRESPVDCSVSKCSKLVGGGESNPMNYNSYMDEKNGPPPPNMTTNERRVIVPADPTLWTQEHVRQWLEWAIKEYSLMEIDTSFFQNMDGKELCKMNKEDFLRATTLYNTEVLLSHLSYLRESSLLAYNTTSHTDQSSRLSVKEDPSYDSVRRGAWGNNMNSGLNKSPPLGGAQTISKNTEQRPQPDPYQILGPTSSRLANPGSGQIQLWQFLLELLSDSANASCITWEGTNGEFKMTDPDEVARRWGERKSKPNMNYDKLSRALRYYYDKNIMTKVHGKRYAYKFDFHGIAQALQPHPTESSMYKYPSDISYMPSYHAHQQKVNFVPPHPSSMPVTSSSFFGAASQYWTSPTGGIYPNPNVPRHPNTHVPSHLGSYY
The gist of the method: (§1)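 GST fusions of human transcription factors were expressed in yeast and captured with glutathione beads. Once given DNA barcodes and pooled alongside a tag-only sample, they were incubated for 30 min at room temperature with 200 nmole of a random double-stranded 16-mer DNA library in Tris/NaCl/DTT/glycerol buffer, then washed, crosslinked (0.1% formaldehyde), proximity-ligated, PCR-amplified and sequenced on an Illumina NextSeq500. The binding signal of each hexamer is its read frequency for a factor divided by its frequency for the tag-only sample.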

The next assay has as its target T2, ELK1 (Homo sapiens, UniProt P19419 1-428).
T2 sequence: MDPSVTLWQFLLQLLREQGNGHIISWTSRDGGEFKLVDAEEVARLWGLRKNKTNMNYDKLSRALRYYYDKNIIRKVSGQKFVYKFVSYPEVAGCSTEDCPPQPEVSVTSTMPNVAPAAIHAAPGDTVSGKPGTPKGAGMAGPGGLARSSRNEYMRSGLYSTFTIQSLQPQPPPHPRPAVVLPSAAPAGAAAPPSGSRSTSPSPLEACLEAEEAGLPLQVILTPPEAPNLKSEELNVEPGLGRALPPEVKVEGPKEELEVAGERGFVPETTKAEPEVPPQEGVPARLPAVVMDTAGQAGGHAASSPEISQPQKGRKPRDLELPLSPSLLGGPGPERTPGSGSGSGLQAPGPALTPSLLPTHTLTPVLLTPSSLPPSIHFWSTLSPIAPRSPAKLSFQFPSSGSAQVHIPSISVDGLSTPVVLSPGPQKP
In outline: as §1

For another assay, the target named is T3, GABPA (Homo sapiens, UniProt Q06546 1-454).
T3 sequence: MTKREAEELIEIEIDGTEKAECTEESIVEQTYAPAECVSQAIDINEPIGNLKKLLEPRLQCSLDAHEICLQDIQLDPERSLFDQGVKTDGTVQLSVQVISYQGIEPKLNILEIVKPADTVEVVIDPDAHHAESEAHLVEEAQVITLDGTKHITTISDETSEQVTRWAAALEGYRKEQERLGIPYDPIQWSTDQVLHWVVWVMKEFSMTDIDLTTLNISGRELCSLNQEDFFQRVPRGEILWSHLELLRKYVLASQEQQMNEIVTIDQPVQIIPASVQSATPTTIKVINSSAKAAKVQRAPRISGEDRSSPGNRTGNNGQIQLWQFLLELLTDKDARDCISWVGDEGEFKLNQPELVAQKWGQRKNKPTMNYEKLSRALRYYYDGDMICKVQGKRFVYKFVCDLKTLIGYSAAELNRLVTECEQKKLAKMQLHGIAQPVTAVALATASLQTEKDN
The gist of the method:
as §1

Another assay addresses T4, ERG (Homo sapiens, UniProt P11308 1-479).
T4 sequence: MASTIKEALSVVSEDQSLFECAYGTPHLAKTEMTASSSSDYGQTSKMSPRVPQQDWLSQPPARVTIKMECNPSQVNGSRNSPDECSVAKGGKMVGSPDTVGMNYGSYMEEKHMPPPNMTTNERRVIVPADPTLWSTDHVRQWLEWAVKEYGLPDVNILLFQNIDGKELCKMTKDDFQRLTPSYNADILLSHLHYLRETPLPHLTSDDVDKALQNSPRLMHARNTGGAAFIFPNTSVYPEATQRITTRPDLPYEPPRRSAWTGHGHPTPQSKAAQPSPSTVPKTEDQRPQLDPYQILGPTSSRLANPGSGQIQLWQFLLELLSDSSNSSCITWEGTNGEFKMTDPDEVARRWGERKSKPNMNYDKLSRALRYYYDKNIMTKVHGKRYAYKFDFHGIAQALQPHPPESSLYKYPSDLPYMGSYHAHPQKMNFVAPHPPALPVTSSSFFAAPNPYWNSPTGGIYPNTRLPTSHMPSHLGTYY
The gist of the method: as §1

A further assay deals with ELF1 (Homo sapiens, UniProt P32519 1-619). In outline: as §1
The next assay addresses T5, EHF (Homo sapiens, UniProt Q9NZC4 1-300).
T5 sequence: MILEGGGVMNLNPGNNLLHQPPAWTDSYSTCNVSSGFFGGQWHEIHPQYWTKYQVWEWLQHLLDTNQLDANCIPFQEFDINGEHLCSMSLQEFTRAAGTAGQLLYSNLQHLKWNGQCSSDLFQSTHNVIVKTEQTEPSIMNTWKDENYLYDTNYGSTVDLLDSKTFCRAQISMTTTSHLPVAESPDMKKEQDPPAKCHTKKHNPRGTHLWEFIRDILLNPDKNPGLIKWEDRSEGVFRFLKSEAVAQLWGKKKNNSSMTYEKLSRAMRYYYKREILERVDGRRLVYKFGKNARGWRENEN
The gist of the method: as §1

Another assay concerns the target SPI1 (Homo sapiens, UniProt P17947 1-270). In outline: as §1
In a further assay the target is SPIB (Homo sapiens, UniProt Q01892 1-262). The gist of the method: as §1
For a further assay, the target named is T6, ELK3 (Homo sapiens, UniProt P41970 1-407).
T6 sequence: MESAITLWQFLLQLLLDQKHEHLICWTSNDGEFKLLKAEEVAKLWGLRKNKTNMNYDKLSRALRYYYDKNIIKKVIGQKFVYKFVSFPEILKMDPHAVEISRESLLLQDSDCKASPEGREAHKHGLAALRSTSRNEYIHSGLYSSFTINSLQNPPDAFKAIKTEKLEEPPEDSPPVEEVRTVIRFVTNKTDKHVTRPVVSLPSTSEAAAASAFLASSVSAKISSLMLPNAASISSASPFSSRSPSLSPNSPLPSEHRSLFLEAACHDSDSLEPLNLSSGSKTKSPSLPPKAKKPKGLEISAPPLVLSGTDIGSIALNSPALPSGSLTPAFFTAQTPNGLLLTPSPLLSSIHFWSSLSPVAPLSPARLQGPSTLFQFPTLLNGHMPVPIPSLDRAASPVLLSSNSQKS
The gist of the method:
as §1

Chain of ELF1 (P32519 whole entry): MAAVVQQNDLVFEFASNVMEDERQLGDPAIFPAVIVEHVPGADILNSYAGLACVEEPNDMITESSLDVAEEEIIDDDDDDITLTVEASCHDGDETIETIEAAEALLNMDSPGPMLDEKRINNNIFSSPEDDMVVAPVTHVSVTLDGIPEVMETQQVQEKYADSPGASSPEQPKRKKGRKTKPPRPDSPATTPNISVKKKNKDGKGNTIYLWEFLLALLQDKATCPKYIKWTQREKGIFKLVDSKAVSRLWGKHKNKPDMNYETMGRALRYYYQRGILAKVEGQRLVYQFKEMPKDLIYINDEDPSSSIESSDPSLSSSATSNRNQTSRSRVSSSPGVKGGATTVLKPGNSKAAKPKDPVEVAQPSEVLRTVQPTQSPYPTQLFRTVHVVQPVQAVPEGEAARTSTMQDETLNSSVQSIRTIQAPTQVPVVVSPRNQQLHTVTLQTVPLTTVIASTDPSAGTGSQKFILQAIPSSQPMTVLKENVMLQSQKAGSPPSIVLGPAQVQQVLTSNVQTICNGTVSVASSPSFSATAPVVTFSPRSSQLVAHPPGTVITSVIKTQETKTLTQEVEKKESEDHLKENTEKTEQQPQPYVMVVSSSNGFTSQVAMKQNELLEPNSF
Chain of SPIB (Q01892 whole entry): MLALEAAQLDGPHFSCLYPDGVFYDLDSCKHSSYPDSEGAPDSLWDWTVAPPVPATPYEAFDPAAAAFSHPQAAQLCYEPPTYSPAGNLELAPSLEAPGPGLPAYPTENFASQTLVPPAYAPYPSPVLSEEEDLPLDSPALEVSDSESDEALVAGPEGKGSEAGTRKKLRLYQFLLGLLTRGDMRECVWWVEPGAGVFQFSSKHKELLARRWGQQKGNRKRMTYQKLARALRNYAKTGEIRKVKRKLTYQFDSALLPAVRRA

For the sequence CTTCTT, the binding signal with FLI1 was 1.44 fold enrichment (6-mer frequency, TF over GST control); with ELK1, 1.58 fold enrichment (6-mer frequency, TF over GST control); in the assay with GABPA, 1.5 fold enrichment (6-mer frequency, TF over GST control); with ERG, 1.63 fold enrichment (6-mer frequency, TF over GST control); with ELF1, 1.65 fold enrichment (6-mer frequency, TF over GST control); in the assay with EHF, 1.53 fold enrichment (6-mer frequency, TF over GST control). Moreover, the binding signal is 1.61 fold enrichment (6-mer frequency, TF over GST control) in the assay with SPI1; 1.44 fold enrichment (6-mer frequency, TF over GST control) with SPIB; 1.61 fold enrichment (6-mer frequency, TF over GST control) in the assay with ELK3.

Turning to TACCTA, the binding signal in the assay with FLI1 is 1.32 fold enrichment (6-mer frequency, TF over GST control); in the assay with ELK1, 1.26 fold enrichment (6-mer frequency, TF over GST control); with GABPA, 1.24 fold enrichment (6-mer frequency, TF over GST control); with ERG it was 1.13 fold enrichment (6-mer frequency, TF over GST control); in the assay with ELF1, 1.34 fold enrichment (6-mer frequency, TF over GST control); in the assay with EHF, 1.22 fold enrichment (6-mer frequency, TF over GST control). Further, the binding signal is 1.28 fold enrichment (6-mer frequency, TF over GST control) with SPI1; 1.22 fold enrichment (6-mer frequency, TF over GST control) with SPIB; 1.23 fold enrichment (6-mer frequency, TF over GST control) with ELK3.

Turning to TCTTTC, the binding signal with FLI1 was 1.43 fold enrichment (6-mer frequency, TF over GST control); with ELK1 it was 1.27 fold enrichment (6-mer frequency, TF over GST control); with GABPA, 1.41 fold enrichment (6-mer frequency, TF over GST control); in the assay with ERG it was 1.3 fold enrichment (6-mer frequency, TF over GST control); with ELF1, 1.37 fold enrichment (6-mer frequency, TF over GST control); with EHF it was 1.43 fold enrichment (6-mer frequency, TF over GST control). Also, the binding signal with SPI1 is 1.51 fold enrichment (6-mer frequency, TF over GST control); with SPIB, 1.41 fold enrichment (6-mer frequency, TF over GST control); with ELK3 it was 1.39 fold enrichment (6-mer frequency, TF over GST control).

As to CCCTAT, the binding signal with FLI1 was 1.33 fold enrichment (6-mer frequency, TF over GST control); with ELK1 it was 1.33 fold enrichment (6-mer frequency, TF over GST control); in the assay with GABPA, 1.32 fold enrichment (6-mer frequency, TF over GST control); in the assay with ERG, 1.32 fold enrichment (6-mer frequency, TF over GST control); in the assay with ELF1, 1.32 fold enrichment (6-mer frequency, TF over GST control); with EHF, 1.25 fold enrichment (6-mer frequency, TF over GST control). Also, the binding signal with SPI1 is 1.45 fold enrichment (6-mer frequency, TF over GST control); with SPIB, 1.35 fold enrichment (6-mer frequency, TF over GST control); in the assay with ELK3, 1.46 fold enrichment (6-mer frequency, TF over GST control).

Consider TCAACT, for which the binding signal with FLI1 was 1.31 fold enrichment (6-mer frequency, TF over GST control); in the assay with ELK1 it was 1.31 fold enrichment (6-mer frequency, TF over GST control); in the assay with GABPA it was 1.34 fold enrichment (6-mer frequency, TF over GST control); in the assay with ERG it was 1.31 fold enrichment (6-mer frequency, TF over GST control); with ELF1, 1.31 fold enrichment (6-mer frequency, TF over GST control); with EHF, 1.35 fold enrichment (6-mer frequency, TF over GST control). The binding signal was 1.36 fold enrichment (6-mer frequency, TF over GST control) in the assay with SPI1; 1.3 fold enrichment (6-mer frequency, TF over GST control) with SPIB; 1.22 fold enrichment (6-mer frequency, TF over GST control) with ELK3.

As for TAATTC, the binding signal in the assay with FLI1 is 1.5 fold enrichment (6-mer frequency, TF over GST control); with ELK1, 1.36 fold enrichment (6-mer frequency, TF over GST control); with GABPA, 1.48 fold enrichment (6-mer frequency, TF over GST control); with ERG, 1.48 fold enrichment (6-mer frequency, TF over GST control); with ELF1, 1.48 fold enrichment (6-mer frequency, TF over GST control); with EHF, 1.37 fold enrichment (6-mer frequency, TF over GST control). In addition, the binding signal is 1.33 fold enrichment (6-mer frequency, TF over GST control) in the assay with SPI1; 1.51 fold enrichment (6-mer frequency, TF over GST control) with SPIB; 1.58 fold enrichment (6-mer frequency, TF over GST control) with ELK3.

Regarding TAACAC, the binding signal is 1.26 fold enrichment (6-mer frequency, TF over GST control) with FLI1; 1.2 fold enrichment (6-mer frequency, TF over GST control) in the assay with ELK1; 1.24 fold enrichment (6-mer frequency, TF over GST control) in the assay with GABPA; 1.19 fold enrichment (6-mer frequency, TF over GST control) in the assay with ERG; 1.23 fold enrichment (6-mer frequency, TF over GST control) in the assay with ELF1; 1.21 fold enrichment (6-mer frequency, TF over GST control) with EHF. Moreover, the binding signal is 1.18 fold enrichment (6-mer frequency, TF over GST control) with SPI1; 1.25 fold enrichment (6-mer frequency, TF over GST control) in the assay with SPIB; 1.15 fold enrichment (6-mer frequency, TF over GST control) with ELK3.
